32 molecules from PubChem BioAssay AID2289 (National Center for Advancing Translational Sciences (NCATS), 2010) can be followed below.

The campaign covered roughly 340,000 compounds. About 3,300 (0.97%) were called active. Another 9% or so got no clear call; they are omitted. Calls follow the shape of the dose curve; as a rule, active = well fitted inhibition curve with a large enough effect; inconclusive = small, poorly fitted or top-dose-only effect, or effect the other way; inactive = flat fitted curve, though single readings scatter. The list shows a part of the results.
Potency is read from the fitted curve at half-maximal effect.

The assay can be described thus: qHTS Assay for Modulators of miRNAs and/or Inhibitors of miR-21. Also: nearly all actives have a fitted effect of over 55% in size. The following applies: HeLa miR-21-FLuc reporter, luciferase luminescence, 48 h; actives lower the signal. The method in brief: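 Compounds were titrated across several concentrations (up to approximately 40 uM) and incubated 48 hours with HeLa miR-21-FLuc reporter cells (miR-21 target sequence downstream of FLuc, endogenous miR-21). Readout was firefly luciferase luminescence after lytic detection reagent.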
In the case of `O=C(Nc1ccc2c(c1)OCO2)c1n[nH]c(=O)c2ccccc12`, the Potency is 5.85 µM (active). Turning to `CN(C)c1ccc(-c2ccc3c(=O)c4ccccc4n(C)c3c2)cn1`, the Potency is 4.65 µM (active).

For `C/C(=N/Nc1ccccc1C(=O)O)c1cccs1`, the Potency was 14.7 µM (active).

For the molecule `CC(C)=CCN1CCN(Cc2cnc(N3CCOCC3)s2)CC1CCO` (configuration not stated), the Potency is 1.65 µM (active). In the case of `O=c1cc(-c2ccccc2)oc2ccc(O)cc12` it was 3.29 µM (active). The same measure for `COc1cccc2cc(-c3nnc(Nc4ccccc4C)s3)c(=O)oc12`: 0.736 µM (active).

In the case of `Cc1ccccc1OCC(=O)N1CCCc2ccccc21`, the Potency is 14.7 µM (active). With `CCc1ccc(NC(=O)c2n[nH]c(=O)c3ccccc23)cc1`, the Potency is 1.04 µM (active).

For `O=C(CCCc1ccccc1)c1ccccc1`, the Potency was 2.07 µM (active).

For the molecule `CC(Cc1cccs1)NC(=O)c1cccc(Cl)c1` (configuration not stated), the Potency is 6.56 µM (active).

Turning to `Cc1ccccc1-c1nnc(SCC(=O)N2CCCC2)o1`, the Potency was 7.36 µM (active).

Consider `Cc1ccc(-c2nc3ccccc3s2)cc1NC(=S)NC(=O)/C=C/c1ccco1`, for which the Potency is 10.4 µM (active).

Turning to `CCOC(=O)c1snc(C(=O)NC2CCCCC2)c1N`, the Potency is 7.36 µM (active). In the case of `C/C(=N\NC(=O)c1nn(C)cc1Br)c1ccc(NC(=O)c2ccncc2)cc1` it was 18.5 µM (active); in that of `C=CCOc1cccc(/C=C/c2nc3ccccc3c(=O)[nH]2)c1`, 0.826 µM (active); in that of `COc1ccc2c(c1)CC/C(=C\c1ccc(C)o1)C2=O`, 2.93 µM (active). Turning to `Cc1c(-c2nsc(NC(=O)c3cccs3)n2)nnn1-c1ccc(Br)cc1`, the Potency was 1.85 µM (active).

On to `O=C(CC1CCCCC1)Nc1nc2ccccc2s1`, for which the Potency is 1.85 µM (active). In the case of `COc1ccc(C(=O)OCc2csc(C)n2)c(O)c1` it was 7.36 µM (active); in that of `O=C(c1ccc(-c2cc(Cl)ccc2Cl)o1)N1CCOCC1`, 18.5 µM (active); in that of `Cc1ccc(-c2nc3ccccc3nc2NN)cc1`, 1.17 µM (active). The same measure for `N#Cc1c(N2CCCC2)nsc1-c1ccccc1`: 16.5 µM (active); for `Cc1ccc2c(C)c(C(=O)N(C)C(C)c3ccon3)oc2c1C` (configuration not stated): 16.5 µM (active); for `Cc1csc2nc(CSc3nc4ccccc4o3)c(Br)n12`: 4.65 µM (active). In the case of `Nc1ccccc1C(=O)N/N=C1\C2CN3CCN(C2)CC1(c1ccccc1)C3`, the Potency was 7.36 µM (active). Regarding `COc1ccc(NC(=O)c2ccc(-c3ccccc3Cl)o2)cc1`, the Potency was 7.36 µM (active).

Take `COc1cccc(OCc2cc(C(=O)NCc3ccccn3)no2)c1`: the Potency was 13.1 µM (active).

Consider `Cc1scc(C(=O)N/N=C/c2ccc(Cl)s2)c1C`, for which the Potency was 1.65 µM (active). For `COc1ccc(/C(C)=N/NC(=O)c2ccccc2N)cc1`, the Potency is 18.5 µM (active). Turning to `O=c1c2ccccc2nnn1CSc1nc2ccccc2[nH]1`, the Potency is 4.65 µM (active). The same measure for `C=CCNC(=O)/C=C/c1ccc(C(C)C)cc1`: 7.36 µM (active); for `O=C1C[C@H]2[C@H](CO)[C@@H](OC(=O)c3ccc(-c4ccccc4)cc3)C[C@H]2O1`: 7.36 µM (active).
